Results published in PubChem BioAssay.
Inconclusive results are not listed. Calls of active or inactive are those of the source.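 How the source made its calls, unless noted: active means growth inhibition above 25% in both replicates, a cutoff set 3 SD above the mean; inconclusive means above 25% in only one replicate; inactive means the rest.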

Key:
[1] = Her2 expression decrease, cell viability multiplex – SKBR3 breast tumor cells, AlphaScreen, ATP viability, primary screen (AID 461;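 active means Her2 level under about 52% in both replicate screens, with viability over 70% of control, limit read from the data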;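 on Her2 level: lower value means less Her2 protein in the cells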;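 on viability: percent of carrier control wells set as 100% viability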); conditions: SKBR3 Her2 protein level, 18-24 h, measured here: SKBR3 viability, ATP luminescence, at 10 µM
[2] = target: Receptor tyrosine-protein kinase erbB-2 (Homo sapiens) (UniProt P04626); experiment: as above; conditions: 18-24 h, at 10 µM, stronger effect = lower value
Chain of Receptor tyrosine-protein kinase erbB-2 (Homo sapiens) (P04626 whole entry, looked up): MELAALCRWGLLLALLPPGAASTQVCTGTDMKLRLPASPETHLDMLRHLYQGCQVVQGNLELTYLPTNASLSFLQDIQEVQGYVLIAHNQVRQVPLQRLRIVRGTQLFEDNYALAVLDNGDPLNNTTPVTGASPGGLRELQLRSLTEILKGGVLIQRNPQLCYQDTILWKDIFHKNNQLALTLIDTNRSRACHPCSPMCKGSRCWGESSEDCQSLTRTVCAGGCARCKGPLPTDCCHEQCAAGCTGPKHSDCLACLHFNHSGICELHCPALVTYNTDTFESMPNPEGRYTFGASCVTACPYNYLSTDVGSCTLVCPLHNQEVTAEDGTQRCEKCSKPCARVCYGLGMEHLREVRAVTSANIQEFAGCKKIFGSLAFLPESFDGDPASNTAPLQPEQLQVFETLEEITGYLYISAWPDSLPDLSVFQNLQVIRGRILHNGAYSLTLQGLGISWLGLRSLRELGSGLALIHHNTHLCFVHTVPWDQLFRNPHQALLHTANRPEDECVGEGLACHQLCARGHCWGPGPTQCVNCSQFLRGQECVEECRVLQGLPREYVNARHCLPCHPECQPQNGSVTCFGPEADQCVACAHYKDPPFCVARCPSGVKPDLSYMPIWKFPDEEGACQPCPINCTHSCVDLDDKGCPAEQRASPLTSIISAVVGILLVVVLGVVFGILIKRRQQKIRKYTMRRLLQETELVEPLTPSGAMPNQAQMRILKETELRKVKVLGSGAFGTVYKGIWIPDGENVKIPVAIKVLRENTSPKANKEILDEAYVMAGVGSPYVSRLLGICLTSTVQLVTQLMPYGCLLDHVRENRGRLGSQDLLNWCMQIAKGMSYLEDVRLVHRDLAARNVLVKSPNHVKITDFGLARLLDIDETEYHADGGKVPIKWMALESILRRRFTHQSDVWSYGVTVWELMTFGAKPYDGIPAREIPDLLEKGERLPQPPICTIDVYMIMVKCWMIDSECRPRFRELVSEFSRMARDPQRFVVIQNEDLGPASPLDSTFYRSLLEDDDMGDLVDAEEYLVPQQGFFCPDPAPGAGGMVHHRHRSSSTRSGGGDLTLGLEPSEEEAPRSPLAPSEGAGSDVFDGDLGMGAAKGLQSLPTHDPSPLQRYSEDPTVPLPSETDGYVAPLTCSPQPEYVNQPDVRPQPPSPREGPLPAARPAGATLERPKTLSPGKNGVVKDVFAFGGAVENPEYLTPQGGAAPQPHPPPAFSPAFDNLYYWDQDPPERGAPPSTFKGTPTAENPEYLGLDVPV

[3] = reduced viability of SK-BR-3 breast cancer cells – cell-based, 24 h, human, pilot screen (AID 572;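 active means viability at or below 10% of carrier control in both of two separate runs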;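 further: compound exposure lasted between 18 and 24 h rather than exactly 24 h; 100% = carrier-treated control wells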); conditions: SK-BR-3 viability, CellTiter-Glo luminescence, at 10 µM, stronger effect = lower value
[4] = HUVEC growth inhibition – cell-based, human, primary screen (AID 575;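 active means viability at or below 30% in both replicate assays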;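 further: 100% = median of untreated cell wells with 0.1% DMSO on each plate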); conditions: HUVEC proliferation, CellTiter-Glo luminescence, 72 h; at 10 µM; stronger effect = lower value
[5] = H69AR cell proliferation blockers – human, duplicate replicates, primary screen (AID 580;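 active means viability at or under a set limit in both replicates, limit being median viability minus 3 SD, cut at about 48% in these data, passing the limit was not always enough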;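 further: 100% = mean luminescence of untreated wells and 0% = no signal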); conditions: H69AR lung tumor cells viability, ATP luminescence, 72 h; at 10 µM; stronger effect = lower value
[6] = MRP1 drug-resistance reversers in H69AR cells – cell-based, doxorubicin co-treatment, pilot screen (AID 601;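 active means viability loss from added drug above about 55%, and viability with drug at most 40%, in both replicates, limit read from the data, passing the limit was not always enough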); conditions: CellTiter-Glo, 72 h, at 10 µM; for differential viability (reversal): stronger effect = higher value
[7] = yeast transport mutant growth inhibition pilot in 384-well plates, post-Golgi transport modulator project (AID 636; in the data active means inhibition above about 31%); conditions: absorbance 615 nm, about 18 h, stronger effect = higher value
[8] = growth suppression of yeast trafficking mutant, preliminary HTS, modulators of trafficking downstream of Golgi apparatus project, 1536-format plate, OD 615 nm (AID 637; in the data active means inhibition above about 30%); conditions: yeast transport mutant growth, absorbance 615 nm, 18 h; stronger effect = higher value
[9] = S. cerevisiae growth inhibition in permissive medium (OD615), pilot counter-assay for S. cerevisiae lifespan shortening project, permissive growth control (AID 705); conditions: OD615, 24 h, at 10 µM, stronger effect = higher value
[10] = S. cerevisiae growth inhibition in restrictive medium, OD615, pilot screen, restrictive growth control, yeast lifespan reduction project (AID 706;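 active means growth inhibition above a set limit, 3 SD over mean compound inhibition, in both replicates, cut at about 43% in these data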;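 further: modified DeaD lifespan yeast strain shifted to restrictive glucose medium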); conditions: OD615, 48 h, at 10 µM, stronger effect = higher value
[11] = doxorubicin toxicity protection in MRP-1 cells – H69AR cells, CellTiter-Glo, duplicate, MRP-1 activator project, pilot screen (AID 807;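 active means viability increase at or above a cutoff of the median across tested compounds plus 3 SD, cut at about 8.5% in these data, passing the limit was not always enough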;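 further: compound pretreatment 18-22 h then 72 h combined with doxorubicin; 0% = doxorubicin alone and 100% = vehicle without doxorubicin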); conditions: H69AR viability with doxorubicin, CellTiter-Glo luminescence; at 10 µM; stronger effect = higher value
[12] = viability of HCT116 without oncogenic beta-catenin – human colon tumor cells, pilot screen (AID 823;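 active means cell viability at or below a set limit in both duplicate runs, the limit being the all-compound median minus 4 SD, cut at about 23% in these data, passing the limit was not always enough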;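 further: 0% = wells killed by 20 µM Hyamine and 100% = untreated DMSO cell wells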); conditions: HCT116 beta-catenin knockout viability, CellTiter-Glo, 60 h; at 10 µM; stronger effect = lower value
[13] = viability of PTEN-null HCT116 cells – cell-based, HCT116 clonal line, CellTiter-Glo, pilot screen (AID 824;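 active means viability at or below 27.92% in each of two runs, the all-compound median minus 4 SD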;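 further: 0% = 20 µM Hyamine control and 100% = vehicle cell control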); conditions: HCT116 PTEN-deleted viability, 60 h, at 10 µM, stronger effect = lower value
[14] = RAM pathway blockade in budding yeast – dse1pr::URA3 reporter, 5-FOA selection, pilot screen (AID 869;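 active means inhibition over a set limit, the all-compound mean plus 3 SD, in both replicate runs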;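 further: 0% = DMSO wells with no growth and 100% = 10 µM 1-NA-PP1 with full growth; RAM network block rescues cells from 5-FOA so hits raise OD615 growth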); conditions: S. cerevisiae dse1pr::URA3 5-FOA growth, OD615, 2 d; at 10 µM; stronger effect = higher value; strain carries analog-sensitive mutant Cbk1 kinase
[15] = RAM signaling pathway blockade in yeast – S. cerevisiae, Pdr1DBD-CYC8 efflux-inhibited sensitized strain, primary screen (AID 1298;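 active means RAM network inhibition above 8.4% in each of two replicates, 3 SD over the compound average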;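 further: 0% = DMSO untreated cells without growth and 100% = 10 µM 1-NA-PP1 full growth; higher means more yeast growth rescued from 5-FOA killing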); conditions: S. cerevisiae cbk1-as DSE1-URA3 strain, 5-FOA growth OD615, 2 d; at 50 µM; stronger effect = higher value
[16] = H69AR cells + 2 uM doxorubicin, measured here: viability with 2 uM doxorubicin, stronger effect = lower value
[17] = H69AR cells, compound alone cytotoxicity

SMILES	viability [1] [%]	Her2 level [2]	viability [3]	viability [4]	viability [5]	differential viability (reversal) ([6]; H69AR cells + 2 uM doxorubicin)	viability [6, 16] [%]	viability [6, 17] [%]	inhibition [7]	inhibition [8]	growth inhibition [9]	growth inhibition [10]	viability increase [11]	viability [12]	viability [13]	inhibition [14]	RAM network inhibition [15]
COc1cc(OC)c2c(c1)OC(c1ccc(OC)c(OC)c1)C(O)C2=O (stereo not given)	90.5	79% (inactive)	90.5% (inactive)	112% (inactive)	90.9% (inactive)	12.9% (inactive)	78	90.9	-2.67% (inactive)	0.82% (inactive)	-13.6% (inactive)	-14.9% (inactive)	-1.91% (inactive)	101% (inactive)	100% (inactive)	2.65% (inactive)	2.25% (inactive)
CCOc1ccc(N(CC(=O)OC)S(=O)(=O)c2ccc(OC)c(OC)c2)cc1	108	122% (inactive)	108% (inactive)	87.2% (inactive)	106% (inactive)	6.15% (inactive)	99.4	106	3.12% (inactive)	-4.83% (inactive)	-11.6% (inactive)	-4.04% (inactive)	-0.96% (inactive)	99.9% (inactive)	106% (inactive)	0.39% (inactive)	2.44% (inactive)
O=C(OCN1C(=O)c2ccccc2C1=O)C1CCCCC1	82	97.5% (inactive)	82% (inactive)	87.3% (inactive)	87.6% (inactive)	-12.9% (inactive)	100	87.6	3.08% (inactive)	-7.17% (inactive)	0.93% (inactive)	-9.12% (inactive)	-2.19% (inactive)	90.2% (inactive)	91% (inactive)	1.03% (inactive)	0.77% (inactive)
O=c1c(-c2ccccc2)coc2c(CN3CCOCC3)c(O)ccc12	110	105% (inactive)	110% (inactive)	96.4% (inactive)	99% (inactive)	-1.39% (inactive)	100	99	0.95% (inactive)	-7.87% (inactive)	-9.23% (inactive)	4.11% (inactive)	-4.13% (inactive)	91.7% (inactive)	99.7% (inactive)	0.58% (inactive)	-0.61% (inactive)
CCOc1ccc(N(C(C)C(=O)NC2CCCCCC2)S(C)(=O)=O)cc1 (stereo not given)	90.5	98.5% (inactive)	90.5% (inactive)	101% (inactive)	94.1% (inactive)	1.44% (inactive)	92.7	94.1	-2.69% (inactive)	-3.83% (inactive)	-1.18% (inactive)	-21% (inactive)	-2.2% (inactive)	100% (inactive)	90.6% (inactive)	2.62% (inactive)	6.94% (inactive)
CC1(C)Oc2ccc3ccc(=O)oc3c2C(N2CCCCC2)C1O (stereo not given)	103	94% (inactive)	103% (inactive)	89.6% (inactive)	92.6% (inactive)	7.25% (inactive)	85.3	92.6	-0.52% (inactive)	-4.33% (inactive)	-4.78% (inactive)	-7.54% (inactive)	-2.43% (inactive)	101% (inactive)	98.2% (inactive)	1.49% (inactive)	2.29% (inactive)
O=C(Cn1ncc2c(=O)oc3ccccc3c21)NCCCN1CCCC1=O	86.5	106% (inactive)	86.5% (inactive)	93.1% (inactive)	101% (inactive)	16.6% (inactive)	84.4	101	1.79% (inactive)	-3% (inactive)	1.48% (inactive)	-6.73% (inactive)	-0.08% (inactive)	101% (inactive)	113% (inactive)	1.86% (inactive)	3.58% (inactive)
S=c1[nH]nc(-c2ccccc2)n1C1C=CCCC1 (stereo not given)	95.5	104% (inactive)	95.5% (inactive)	97.4% (inactive)	85% (inactive)	0.65% (inactive)	84.4	85	1.56% (inactive)	-6.33% (inactive)	2.92% (inactive)	-1.09% (inactive)	-1.61% (inactive)	102% (inactive)	101% (inactive)	1.67% (inactive)	2.63% (inactive)
CCn1cc(SCC(=O)NCC2CCCO2)c2ccccc21 (stereo not given)	88	93.5% (inactive)	88% (inactive)	102% (inactive)	85.5% (inactive)	-9.37% (inactive)	94.9	85.5	-4.67% (inactive)	-0.5% (inactive)	4.53% (inactive)	-6.71% (inactive)	-1.64% (inactive)	94.8% (inactive)	99.9% (inactive)	1.44% (inactive)	4.96% (inactive)
COc1ccc(NC(=O)c2cnc3n(c2=O)CCS3)cc1OC	112	106% (inactive)	112% (inactive)	88.2% (inactive)	95.7% (inactive)	11.8% (inactive)	83.9	95.7	-3.07% (inactive)	-4.59% (inactive)	-14.6% (inactive)	-5.98% (inactive)	1.5% (inactive)	109% (inactive)	103% (inactive)	2.45% (inactive)	7.24% (inactive)
